In PubChem BioAssay (EPA / NIEHS):
Inconclusive results are not listed. Calls of active or inactive are those of the source. The calls were made as follows, unless noted: active = hit-call score of the fitted dose curve at least 0.9, where 1 is the maximum; inconclusive = response in the unintended direction; inactive = score below 0.9.

Tests used:
[1] = target: Nuclear receptor subfamily 1 group I member 3 (Homo sapiens) (UniProt Q14994); assay: ATG_CAR_TRANS: Attagene TRANS-FACTORIAL HepG2 Assay for human Constitutive Androstane Receptor (CAR) (AID 2282969); conditions: HepG2 Attagene TRANS-FACTORIAL CAR reporter;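 also: activators raise reporter mRNA above DMSO so AC50 marks induction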
Method in brief: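 HepG2 cells transiently transfected with multiplexed GAL4-UAS reporter units expressing chimeric NR-Gal4 proteins; compound exposure 24 h. Reporter mRNA measured by RT-PCR, 6-FAM labelling, HpaI digestion and capillary electrophoresis; gain-of-signal fitted against DMSO baseline.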

[2] = target: Estrogen receptor (Homo sapiens) (UniProt P03372); assay: ATG_ERa_TRANS: Attagene TRANS-FACTORIAL HepG2 Assay for human Estrogen Receptor alpha (ERa) (AID 2282970); conditions: HepG2 Attagene TRANS ERa GAL4 reporter, mRNA
Method in brief: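 HepG2 cells transiently transfected with multiplexed GAL4-UAS reporter units read out chimeric NR-Gal4 activity. After 24 h compound exposure, reporter mRNA was quantified by RT-PCR, 6-FAM labeling, HpaI digestion and capillary electrophoresis, relative to DMSO.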

[3] = target: Steroid hormone receptor ERR1 (Homo sapiens) (UniProt P11474); assay: ATG_ERRa_TRANS: Attagene TRANS-FACTORIAL HepG2 Assay for human Estrogen-Related Receptor alpha (ERRa) (AID 2282971); conditions: HepG2 Attagene TRANS reporter, ERRa transactivation
Method in brief: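 HepG2 cells transiently transfected with GAL4-UAS reporter units and chimeric NR-Gal4 constructs; after 24 hour compound incubation, reporter mRNA quantified by RT-PCR, fluorescent labelling and capillary electrophoresis, gain of signal versus DMSO.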

[4] = target: X-box-binding protein 1 (Homo sapiens) (UniProt P17861); assay: ATG_Xbp1_CIS: Attagene CIS-FACTORIAL HepG2 Assay for human X-box Binding Protein 1 (XBP1) (AID 2282972; active = hit-call score of the fitted dose curve at least 0.9, where 1 is the maximum; inactive = score below 0.9); conditions: HepG2 XBP1 cis-element reporter, Attagene multiplex; actives raise or lower the signal
Method in brief: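 Fluorescence-labelled cDNA fragments from reporter transcripts, separated by capillary electrophoresis, give the signal. Source: HepG2 cells transfected with promoter-driven reporter units, harvested 24 h post-dose. DMSO served as reference for bidirectional curve fitting.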

[5] = target: Estrogen-related receptor gamma (Homo sapiens) (UniProt P62508); assay: ATG_ERRg_TRANS: Attagene TRANS-FACTORIAL HepG2 Assay for human Estrogen-Related Receptor gamma (ERRg) (AID 2282977); conditions: HepG2 Attagene TRANS reporter, ERRg transactivation;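 also: hits increase reporter signal over DMSO so potencies reflect activators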
Method in brief: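 HepG2 cells transiently transfected with multiplexed GAL4-UAS reporter units and chimeric NR-Gal4 constructs were exposed to test chemicals for 24 h. Reporter mRNA was measured by RT-PCR, 6-FAM primer extension, HpaI digestion and capillary electrophoresis; gain-of-signal versus DMSO.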

[6] = target: Glucocorticoid receptor (Homo sapiens) (UniProt P04150); assay: ATG_GR_TRANS: Attagene TRANS-FACTORIAL HepG2 Assay for human Glucocorticoid Receptor (GR) (AID 2282978); conditions: HepG2 Attagene TRANS GR reporter, mRNA transcription;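 also: activators score as hits since higher reporter transcript over DMSO is fitted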
Method in brief: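 HepG2 cells transiently transfected with GAL4-UAS reporter units and exogenous GR-Gal4 chimera, dosed 24 h. Reporter mRNA by RT-PCR, FAM labeling, HpaI digest and capillary electrophoresis; gain-of-signal fit versus DMSO.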

[7] = target: Oxysterols receptor LXR-alpha (Homo sapiens) (UniProt Q13133); assay: ATG_LXRa_TRANS: Attagene TRANS-FACTORIAL HepG2 Assay for human Liver X Receptor alpha (LXRa) (AID 2282980); conditions: HepG2 Attagene TRANS reporter, LXRa transactivation
Method in brief: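 HepG2 cells transiently transfected with GAL4-UAS reporter units for chimeric NR-Gal4 proteins, exposed to chemicals for 24 h. Reporter mRNA quantified by RT-PCR and capillary electrophoresis; gain of signal fitted relative to DMSO.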

[8] = target: Oxysterols receptor LXR-beta (Homo sapiens) (UniProt P55055); assay: ATG_LXRb_TRANS: Attagene TRANS-FACTORIAL HepG2 Assay for human Liver X Receptor beta (LXRb) (AID 2282981); conditions: HepG2 Attagene TRANS GAL4-LXRb reporter, mRNA
Method in brief: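 HepG2 cells transiently transfected with multiple reporter transcription units carrying chimeric NR-Gal4 proteins acting on GAL4-UAS reporters; compound exposure 24 h. Reporter mRNA quantified by RT-PCR, 6-FAM labelling, HpaI digestion and capillary electrophoresis; gain of signal versus DMSO.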

[9] = target: Hepatocyte nuclear factor 4-alpha (Homo sapiens) (UniProt P41235); assay: ATG_HNF4a_TRANS: Attagene TRANS-FACTORIAL HepG2 Assay for human Hepatocyte Nuclear Factor 4 alpha (HNF4a) (AID 2282982); conditions: HepG2 HNF4a transactivation reporter, mRNA readout
Method in brief: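 HepG2 cells transiently transfected with multiplexed GAL4-UAS reporter units responsive to chimeric NR-GAL4 proteins; compound exposure 24 h. Reporter mRNA quantified by RT-PCR, 6-FAM labelling, HpaI digestion and capillary electrophoresis; gain of signal versus DMSO baseline.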

[10] = ATG_M_32_TRANS: Attagene TRANS-FACTORIAL HepG2 Assay for M32 Transcription Factor (Internal Marker) (AID 2282984); conditions: HepG2 Attagene TRANS M32 internal marker reporter
Method in brief: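 HepG2 cells transiently transfected with multiple GAL4-UAS reporter transcription units, dosed for 24 hours; reporter mRNA quantified by RT-PCR, 6-FAM primer extension, HpaI digestion and capillary electrophoresis. Gain-of-signal fitted versus DMSO baseline; internal background-control marker.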

[11] = target: Nuclear receptor subfamily 4 group A member 2 (Homo sapiens) (UniProt P43354); assay: ATG_NURR1_TRANS: Attagene TRANS-FACTORIAL HepG2 Assay for human Nuclear Receptor Related Protein 1 (NURR1) (AID 2282985); conditions: HepG2 Attagene TRANS reporter, mRNA readout
Method in brief: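 HepG2 cells transiently transfected with GAL4-UAS reporter units and chimeric NR-Gal4 constructs; chemical exposure 24 h. Reporter mRNA quantified by RT-PCR, fluorescent labelling and capillary electrophoresis; gain of signal fitted relative to DMSO baseline.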

[12] = target: Transcriptional activator Myb (Homo sapiens) (UniProt P10242); assay: ATG_Myb_CIS: Attagene CIS-FACTORIAL HepG2 Assay for human Myeloblastosis (Myb) Proto-Oncogene Transcription Factor (AID 2282986; active = hit-call score of the fitted dose curve at least 0.9, where 1 is the maximum; inactive = score below 0.9); conditions: HepG2 Attagene CIS-FACTORIAL Myb reporter transcription; actives raise or lower the signal
Method in brief: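 Transiently transfected HepG2 cells carrying a multiplexed cis-promoter reporter set report endogenous Myb activity after 24 h compound exposure. Reporter mRNA is read by RT-PCR with capillary electrophoresis of fluorescent products, fitted bidirectionally against DMSO.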

[13] = target: Nuclear respiratory factor 1 (Homo sapiens) (UniProt Q16656); assay: ATG_NRF1_CIS: Attagene CIS-FACTORIAL HepG2 Assay for human Nuclear Respiratory Factor 1 (NRF1) Orphan Gene (AID 2282987; active = hit-call score of the fitted dose curve at least 0.9, where 1 is the maximum; inactive = score below 0.9); conditions: HepG2 NRF1 cis-element reporter, Attagene multiplex; actives raise or lower the signal
Method in brief: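 HepG2 cells transiently transfected with multiple cis-regulated reporter units, exposed 24 h. Reporter mRNAs measured by RT-PCR, fluorescent labelling, HpaI digestion and capillary electrophoresis; bidirectional fitting against DMSO.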

[14] = ATG_NFI_CIS: Attagene CIS-FACTORIAL HepG2 Assay for human Nuclear Factor I (NFI) (AID 2282989; active = hit-call score of the fitted dose curve at least 0.9, where 1 is the maximum; inactive = score below 0.9); conditions: HepG2 cis-regulatory reporter, NFI response element transcription; actives raise or lower the signal
Method in brief: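 Read-out: reporter mRNA via RT-PCR plus capillary electrophoresis with fluorescence detection. Transiently transfected HepG2 (endogenous TF activity on cis promoters), 24 h compound exposure; gain or loss of signal fitted against DMSO.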

[15] = target: Myc proto-oncogene protein (Homo sapiens) (UniProt P01106); assay: ATG_Myc_CIS: Attagene CIS-FACTORIAL HepG2 Assay for human Myelocytomatosis (Myc) Proto-Oncogene Transcription Factor (AID 2282990; active = hit-call score of the fitted dose curve at least 0.9, where 1 is the maximum; inactive = score below 0.9); conditions: HepG2, Attagene cis-reporter transcription factor activity; actives raise or lower the signal
Method in brief: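 HepG2 cells transiently transfected with multiple cis-promoter-driven reporter transcription units, so endogenous TF activity is read. After 24 h compound exposure, reporter mRNA was quantified by RT-PCR, 6-FAM labelling, HpaI digestion and capillary electrophoresis; bidirectional fit versus DMSO.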

[16] = ATG_M_19_TRANS: Attagene TRANS-FACTORIAL HepG2 Assay for M19 Transcription Factor (Internal Marker) (AID 2282974); conditions: HepG2 Attagene TRANS-FACTORIAL M19 internal marker reporter
Method in brief: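 HepG2 transiently transfected with GAL4-UAS multiplex reporter constructs, exposed 24 h; reporter RNA quantified by RT-PCR, 6-FAM labeling, HpaI digestion and capillary electrophoresis; internal background marker fitted upward versus DMSO.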

[17] = target: Bile acid receptor (Homo sapiens) (UniProt Q96RI1); assay: ATG_FXR_TRANS: Attagene TRANS-FACTORIAL HepG2 Assay for Farnesoid X Receptor (FXR) (AID 2282979); conditions: HepG2 Attagene TRANS FXR-GAL4 reporter transcription;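 also: hits raise reporter mRNA above DMSO so AC50 marks FXR activation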
Method in brief: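 HepG2 cells were transiently transfected with GAL4-UAS reporters driven by chimeric NR-Gal4 proteins and dosed for 24 h. Reporter mRNA was quantified by RT-PCR, fluorescent labelling, HpaI digestion and capillary electrophoresis, with gain of signal scored versus DMSO.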

[18] = ATG_GAL4_TRANS: Attagene TRANS-FACTORIAL HepG2 Assay for GAL4 (Internal Marker) (AID 2282976); conditions: HepG2 Attagene TRANS GAL4 internal marker reporter
Method in brief: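 Background-control readout: GAL4-UAS reporter transcript in transiently transfected HepG2 cells after 24 h compound exposure. Measured by RT-PCR, 6-FAM primer extension, HpaI digest and capillary electrophoresis; gain-of-signal fit versus DMSO.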

[19] = ATG_M_06_TRANS: Attagene TRANS-FACTORIAL HepG2 Assay for M06 Transcription Factor (Internal Marker) (AID 2282983); conditions: HepG2 Attagene TRANS M06 internal marker reporter;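 also: reporter transcript level by RT-PCR then capillary electrophoresis fluorescence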
Method in brief: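 HepG2 cells transiently transfected with GAL4-UAS multiple reporter units, dosed 24 h. Reporter RNA reverse-transcribed, PCR-amplified, 6-FAM-labeled, HpaI-digested and quantified by capillary electrophoresis; this internal-marker signal fitted upward relative to DMSO.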

Sequence of Estrogen-related receptor gamma (Homo sapiens) (P62508 whole entry, looked up, the tested form may be a part): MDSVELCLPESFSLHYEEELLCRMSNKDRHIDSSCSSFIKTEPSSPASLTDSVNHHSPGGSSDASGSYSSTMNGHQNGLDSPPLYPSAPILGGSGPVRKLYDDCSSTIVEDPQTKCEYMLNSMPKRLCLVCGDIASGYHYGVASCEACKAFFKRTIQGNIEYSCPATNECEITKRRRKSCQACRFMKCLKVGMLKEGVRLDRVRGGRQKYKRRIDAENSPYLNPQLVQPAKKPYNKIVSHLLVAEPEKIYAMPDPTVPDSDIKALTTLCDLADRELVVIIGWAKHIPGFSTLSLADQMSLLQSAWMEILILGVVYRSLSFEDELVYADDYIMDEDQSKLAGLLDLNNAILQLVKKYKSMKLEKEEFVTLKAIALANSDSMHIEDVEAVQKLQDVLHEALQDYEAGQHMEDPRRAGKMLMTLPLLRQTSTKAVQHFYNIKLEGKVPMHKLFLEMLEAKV
Sequence of Oxysterols receptor LXR-alpha (Homo sapiens) (Q13133 whole entry, looked up, the tested form may be a part): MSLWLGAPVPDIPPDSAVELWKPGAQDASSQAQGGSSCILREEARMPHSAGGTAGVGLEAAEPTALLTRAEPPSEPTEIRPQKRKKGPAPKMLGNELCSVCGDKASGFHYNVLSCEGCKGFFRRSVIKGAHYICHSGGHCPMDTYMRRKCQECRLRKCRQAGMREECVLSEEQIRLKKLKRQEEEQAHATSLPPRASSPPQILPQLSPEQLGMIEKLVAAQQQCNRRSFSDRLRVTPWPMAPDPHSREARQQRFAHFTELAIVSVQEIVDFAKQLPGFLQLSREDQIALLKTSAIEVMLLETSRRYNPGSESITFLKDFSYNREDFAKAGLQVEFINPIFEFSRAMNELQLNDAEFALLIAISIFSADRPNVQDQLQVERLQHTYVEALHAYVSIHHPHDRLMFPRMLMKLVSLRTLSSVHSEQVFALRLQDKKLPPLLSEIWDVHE
Sequence of Glucocorticoid receptor (Homo sapiens) (P04150 whole entry, looked up, the tested form may be a part): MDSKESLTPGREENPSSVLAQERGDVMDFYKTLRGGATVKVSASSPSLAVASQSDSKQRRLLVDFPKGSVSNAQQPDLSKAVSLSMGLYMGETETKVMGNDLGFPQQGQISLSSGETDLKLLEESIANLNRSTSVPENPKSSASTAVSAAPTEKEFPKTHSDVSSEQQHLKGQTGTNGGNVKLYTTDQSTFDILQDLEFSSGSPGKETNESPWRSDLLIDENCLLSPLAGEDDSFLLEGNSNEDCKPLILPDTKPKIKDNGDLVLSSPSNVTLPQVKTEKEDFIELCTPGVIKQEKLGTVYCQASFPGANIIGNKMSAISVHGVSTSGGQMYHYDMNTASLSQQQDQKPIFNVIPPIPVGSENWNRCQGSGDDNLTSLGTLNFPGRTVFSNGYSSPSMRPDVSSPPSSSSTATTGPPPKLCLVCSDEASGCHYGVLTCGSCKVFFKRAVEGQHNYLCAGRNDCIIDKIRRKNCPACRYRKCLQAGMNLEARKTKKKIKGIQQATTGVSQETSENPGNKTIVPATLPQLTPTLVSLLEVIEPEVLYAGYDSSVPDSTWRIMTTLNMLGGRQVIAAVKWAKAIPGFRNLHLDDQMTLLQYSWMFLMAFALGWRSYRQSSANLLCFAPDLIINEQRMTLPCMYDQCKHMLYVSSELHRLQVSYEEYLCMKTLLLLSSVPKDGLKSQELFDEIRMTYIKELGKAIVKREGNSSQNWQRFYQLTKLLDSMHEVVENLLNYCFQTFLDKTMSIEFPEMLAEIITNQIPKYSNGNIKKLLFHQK
Sequence of Nuclear respiratory factor 1 (Homo sapiens) (Q16656 whole entry, looked up): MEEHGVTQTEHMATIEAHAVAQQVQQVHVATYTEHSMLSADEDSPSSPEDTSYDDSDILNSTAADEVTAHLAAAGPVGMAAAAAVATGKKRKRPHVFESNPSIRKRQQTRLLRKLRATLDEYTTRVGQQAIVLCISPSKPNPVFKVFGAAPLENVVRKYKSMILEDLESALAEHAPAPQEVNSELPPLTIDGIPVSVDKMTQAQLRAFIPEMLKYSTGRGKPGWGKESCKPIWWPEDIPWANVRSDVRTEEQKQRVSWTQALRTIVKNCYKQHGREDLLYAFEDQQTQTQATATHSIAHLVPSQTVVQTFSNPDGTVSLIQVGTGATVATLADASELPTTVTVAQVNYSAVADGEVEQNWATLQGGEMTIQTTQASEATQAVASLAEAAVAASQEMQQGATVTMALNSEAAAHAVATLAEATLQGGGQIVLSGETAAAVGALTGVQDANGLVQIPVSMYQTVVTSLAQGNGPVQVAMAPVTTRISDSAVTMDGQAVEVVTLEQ
Sequence of Oxysterols receptor LXR-beta (Homo sapiens) (P55055 whole entry, looked up, the tested form may be a part): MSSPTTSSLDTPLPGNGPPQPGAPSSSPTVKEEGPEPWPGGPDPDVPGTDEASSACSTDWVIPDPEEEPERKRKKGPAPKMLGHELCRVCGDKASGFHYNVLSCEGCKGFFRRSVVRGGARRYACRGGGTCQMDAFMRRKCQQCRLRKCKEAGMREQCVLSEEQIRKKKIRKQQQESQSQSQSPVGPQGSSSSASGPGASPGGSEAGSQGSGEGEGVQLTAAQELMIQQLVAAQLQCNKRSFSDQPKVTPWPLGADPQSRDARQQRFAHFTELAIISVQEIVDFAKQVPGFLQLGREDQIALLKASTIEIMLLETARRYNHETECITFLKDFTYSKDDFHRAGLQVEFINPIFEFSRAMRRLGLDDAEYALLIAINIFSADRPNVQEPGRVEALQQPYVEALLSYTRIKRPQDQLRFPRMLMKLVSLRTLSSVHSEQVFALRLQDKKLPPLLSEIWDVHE
Sequence of Estrogen receptor (Homo sapiens) (P03372 whole entry, looked up, the tested form may be a part): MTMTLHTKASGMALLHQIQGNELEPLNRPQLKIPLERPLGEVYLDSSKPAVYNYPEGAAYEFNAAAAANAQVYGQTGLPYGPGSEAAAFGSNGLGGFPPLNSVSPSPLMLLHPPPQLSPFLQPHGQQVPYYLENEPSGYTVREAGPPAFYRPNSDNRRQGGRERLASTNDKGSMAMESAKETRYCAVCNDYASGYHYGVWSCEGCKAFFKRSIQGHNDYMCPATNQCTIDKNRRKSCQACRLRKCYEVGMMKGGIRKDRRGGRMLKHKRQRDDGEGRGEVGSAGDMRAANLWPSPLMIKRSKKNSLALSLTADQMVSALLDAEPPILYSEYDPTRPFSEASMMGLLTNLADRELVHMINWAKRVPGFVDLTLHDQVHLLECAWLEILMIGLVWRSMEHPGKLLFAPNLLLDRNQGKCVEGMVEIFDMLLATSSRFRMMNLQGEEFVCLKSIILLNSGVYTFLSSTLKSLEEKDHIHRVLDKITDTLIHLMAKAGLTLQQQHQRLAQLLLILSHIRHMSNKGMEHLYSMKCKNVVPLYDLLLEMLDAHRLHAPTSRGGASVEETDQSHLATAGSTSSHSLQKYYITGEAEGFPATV
Sequence of Nuclear receptor subfamily 4 group A member 2 (Homo sapiens) (P43354 whole entry, looked up, the tested form may be a part): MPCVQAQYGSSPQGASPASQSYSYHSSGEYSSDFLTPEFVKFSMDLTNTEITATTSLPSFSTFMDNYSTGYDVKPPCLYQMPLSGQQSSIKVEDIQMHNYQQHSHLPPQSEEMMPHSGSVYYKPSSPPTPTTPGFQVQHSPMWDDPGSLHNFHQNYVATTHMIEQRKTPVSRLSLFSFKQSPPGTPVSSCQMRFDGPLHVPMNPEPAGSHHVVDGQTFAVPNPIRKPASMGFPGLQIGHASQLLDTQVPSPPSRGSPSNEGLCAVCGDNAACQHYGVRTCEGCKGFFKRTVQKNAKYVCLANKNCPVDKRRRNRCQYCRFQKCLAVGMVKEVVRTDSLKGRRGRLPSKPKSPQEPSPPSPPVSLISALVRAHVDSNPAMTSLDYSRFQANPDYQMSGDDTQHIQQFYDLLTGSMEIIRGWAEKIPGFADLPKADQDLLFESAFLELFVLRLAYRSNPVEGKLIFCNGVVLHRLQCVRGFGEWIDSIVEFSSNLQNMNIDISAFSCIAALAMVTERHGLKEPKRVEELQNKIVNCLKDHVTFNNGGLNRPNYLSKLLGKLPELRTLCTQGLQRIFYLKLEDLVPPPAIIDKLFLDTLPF
Sequence of Myc proto-oncogene protein (Homo sapiens) (P01106 whole entry, looked up): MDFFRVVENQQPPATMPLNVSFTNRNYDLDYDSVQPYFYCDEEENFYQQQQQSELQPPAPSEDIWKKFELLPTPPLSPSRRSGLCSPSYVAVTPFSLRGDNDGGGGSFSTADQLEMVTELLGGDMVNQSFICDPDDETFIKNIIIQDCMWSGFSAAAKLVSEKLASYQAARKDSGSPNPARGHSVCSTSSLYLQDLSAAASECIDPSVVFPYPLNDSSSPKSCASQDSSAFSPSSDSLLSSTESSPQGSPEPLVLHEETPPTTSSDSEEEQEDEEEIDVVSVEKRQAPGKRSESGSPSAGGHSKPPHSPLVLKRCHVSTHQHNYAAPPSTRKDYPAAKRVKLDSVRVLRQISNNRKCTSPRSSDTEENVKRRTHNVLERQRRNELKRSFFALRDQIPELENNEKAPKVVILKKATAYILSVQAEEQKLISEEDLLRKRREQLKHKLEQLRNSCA
Sequence of Hepatocyte nuclear factor 4-alpha (Homo sapiens) (P41235 whole entry, looked up, the tested form may be a part): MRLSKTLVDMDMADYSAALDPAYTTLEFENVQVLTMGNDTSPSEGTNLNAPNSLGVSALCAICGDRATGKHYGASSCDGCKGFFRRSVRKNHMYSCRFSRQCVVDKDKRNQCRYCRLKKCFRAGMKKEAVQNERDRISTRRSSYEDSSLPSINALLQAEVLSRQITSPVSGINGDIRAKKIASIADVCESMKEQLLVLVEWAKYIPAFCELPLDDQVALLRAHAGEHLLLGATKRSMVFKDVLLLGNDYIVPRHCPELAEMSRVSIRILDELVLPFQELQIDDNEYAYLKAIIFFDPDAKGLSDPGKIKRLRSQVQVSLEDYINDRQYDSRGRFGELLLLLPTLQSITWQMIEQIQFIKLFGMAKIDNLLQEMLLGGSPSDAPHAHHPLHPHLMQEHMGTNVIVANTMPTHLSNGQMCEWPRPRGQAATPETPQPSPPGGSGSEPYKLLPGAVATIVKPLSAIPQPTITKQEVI

C[N+](C)(CCCNS(=O)(=O)CCC(F)(F)C(F)(F)C(F)(F)C(F)(F)C(F)(F)C(F)(F)F)CC(=O)[O-]
outcome [1]: inactive | AC50 [2]: 0.0373 µM (active) | outcome [3]: inactive | outcome [4]: inactive | outcome [5]: inactive | outcome [6]: inactive | outcome [7]: inactive | outcome [8]: inactive | outcome [9]: inactive | outcome [10]: inactive | outcome [11]: inactive | outcome [12]: inactive | outcome [13]: inactive | outcome [14]: inactive | outcome [15]: inactive

CC(C)(C)c1ccc(CCC=O)cc1
outcome [1]: inactive | AC50 [2]: 74 µM (active) | outcome [4]: inactive | outcome [16]: inactive | outcome [6]: inactive | outcome [17]: inactive | outcome [10]: inactive | outcome [11]: inactive | outcome [12]: inactive | outcome [13]: inactive | outcome [15]: inactive

CCOC=C(C(=O)OCC)C(=O)OCC
outcome [1]: inactive | outcome [2]: inactive | outcome [4]: inactive | outcome [18]: inactive | outcome [6]: inactive | outcome [8]: inactive | outcome [10]: inactive | outcome [11]: inactive | outcome [12]: inactive | outcome [13]: inactive | outcome [14]: inactive | outcome [15]: inactive

CCCCCCCCC(C)=O
outcome [1]: inactive | outcome [2]: inactive | outcome [4]: inactive | outcome [16]: inactive | outcome [6]: inactive | outcome [17]: inactive | outcome [7]: inactive | outcome [8]: inactive | outcome [12]: inactive | outcome [13]: inactive | outcome [14]: inactive | outcome [15]: inactive

Cc1cccc2c1ccc1ccccc12
outcome [1]: inactive | AC50 [2]: 11.2 µM (active) | outcome [3]: inactive | outcome [4]: inactive | outcome [6]: inactive | outcome [9]: inactive | outcome [10]: inactive | outcome [11]: inactive | outcome [12]: inactive | outcome [13]: inactive | outcome [15]: inactive

C/C=C/C(=O)C1=C(C)CCCC1(C)C
outcome [1]: inactive | outcome [2]: inactive | outcome [3]: inactive | AC50 [4]: 34.6 µM (active) | outcome [18]: inactive | outcome [5]: inactive | outcome [6]: inactive | outcome [7]: inactive | AC50 [9]: 159 µM (active) | outcome [10]: inactive | AC50 [11]: 152 µM (active) | outcome [12]: inactive | outcome [13]: inactive | AC50 [14]: 65.1 µM (active) | outcome [15]: inactive

Nc1cc(Cl)c(-c2cc(Cl)c(N)cc2Cl)cc1Cl
outcome [1]: inactive | outcome [2]: inactive | AC50 [4]: 11.1 µM (active) | outcome [5]: inactive | outcome [6]: inactive | outcome [8]: inactive | outcome [10]: inactive | outcome [11]: inactive | outcome [12]: inactive | outcome [13]: inactive | AC50 [14]: 17.3 µM (active) | AC50 [15]: 7.12 µM (active)

O=C(Nc1ccc(Cl)c(Cl)c1)c1cc(Cl)cc(Cl)c1O
outcome [1]: inactive | AC50 [2]: 6.62 µM (active) | AC50 [4]: 1.72 µM (active) | outcome [5]: inactive | outcome [6]: inactive | AC50 [17]: 3.82 µM (active) | outcome [7]: inactive | outcome [8]: inactive | outcome [9]: inactive | outcome [10]: inactive | outcome [11]: inactive | outcome [12]: inactive | outcome [13]: inactive | outcome [15]: inactive

CCN(CCC#N)c1ccccc1
outcome [1]: inactive | outcome [2]: inactive | outcome [4]: inactive | outcome [16]: inactive | outcome [18]: inactive | outcome [6]: inactive | outcome [17]: inactive | outcome [7]: inactive | outcome [19]: inactive | outcome [10]: inactive | outcome [11]: inactive | outcome [13]: inactive | outcome [14]: inactive | outcome [15]: inactive
